From paper PMC9838217, “Structure of SALL4 zinc finger domain reveals link between AT-rich DNA binding and Okihiro syndrome”
Residue numbers refer to the chain shown, from its start.

Assays:
Experiment in all cases: HT-SELEX; high values mean tight binding
Conditions in all cases: protein: recombinant; vector His6-GST; dsDNA, one strand shown
SALL4 ZFC4 WT (HT-SELEX) = target: T1, SALL4 ZFC4 WT (HT-SELEX) (Mus musculus, UniProt Q8BX22 870-940)
T1 sequence: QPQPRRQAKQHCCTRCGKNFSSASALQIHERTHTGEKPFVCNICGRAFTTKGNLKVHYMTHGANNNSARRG
Summary of the method: (§1)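 A 100 µl reaction of 10 mM Tris–HCl pH 7.5, 50 mM NaCl, poly(dI-dC) and DTT held purified recombinant mouse SALL4 zinc finger cluster 4 (residues 870–940, 1 µg) and library DNA (1.5 µg first cycle, 200 ng later) for 10 min at room temperature. Complexes captured on Ni2+ beads were washed, PCR-amplified and reselected for up to 6 cycles, in triplicate, then MiSeq-sequenced and scanned for 6-mers. Binding signal is the read fraction of each canonical k-mer expressed as fold change over the initial random library.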

[1] = target: T2, SALL4 ZFC4 R900W (HT-SELEX) (Mus musculus, UniProt Q8BX22 870-940, R900W)
T2 sequence: T1 sequence with R31W
Summary of the method: as §1

[2] = target: T3, SALL4 ZFC4 G921D (HT-SELEX) (Mus musculus, UniProt Q8BX22 870-940, G921D)
T3 sequence: T1 sequence with G52D
Summary of the method: as §1

Q: What does the source list for CGTCCA?
A: binding signal (SALL4 ZFC4 WT (HT-SELEX)): 0.318 ± 0.0103 fold-change vs cycle 0; binding signal [1]: 0.381 ± 0.0253 fold-change vs cycle 0; binding signal [2]: 0.504 ± 0.0811 fold-change vs cycle 0

Q: Which binding signal (SALL4 ZFC4 WT (HT-SELEX)) does the source give for ATTTTC here?
A: Its binding signal is 1.99 ± 0.115 fold-change vs cycle 0.

Q: And the binding signal [1]?
A: Its binding signal is 1.68 ± 0.0202 fold-change vs cycle 0.

Q: What about the binding signal [2] of the same sequence?
A: Its binding signal is 1.56 ± 0.0749 fold-change vs cycle 0.

Q: For GTGACA, which binding signal (SALL4 ZFC4 WT (HT-SELEX)) is on record?
A: Its binding signal is 0.691 ± 0.0164 fold-change vs cycle 0.

Q: And the binding signal [1]?
A: The binding signal was 0.813 ± 0.0124 fold-change vs cycle 0.

Q: And the binding signal [2]?
A: The binding signal was 0.852 ± 0.0256 fold-change vs cycle 0.

Q: What does the source list for ATGCTG?
A: binding signal (SALL4 ZFC4 WT (HT-SELEX)): 0.649 ± 0.0321 fold-change vs cycle 0; binding signal [1]: 0.712 ± 0.0351 fold-change vs cycle 0; binding signal [2]: 0.801 ± 0.0529 fold-change vs cycle 0

Q: What does the source list for ATCAGA?
A: binding signal (SALL4 ZFC4 WT (HT-SELEX)): 1.37 ± 0.0717 fold-change vs cycle 0; binding signal [1]: 1.43 ± 0.0639 fold-change vs cycle 0; binding signal [2]: 1.38 ± 0.109 fold-change vs cycle 0

Q: What does the source list for GTAGAC?
A: binding signal (SALL4 ZFC4 WT (HT-SELEX)): 0.684 ± 0.0405 fold-change vs cycle 0; binding signal [1]: 0.821 ± 0.033 fold-change vs cycle 0; binding signal [2]: 0.891 ± 0.0118 fold-change vs cycle 0

Q: With AAAAGA as the sequence, how does the binding signal (SALL4 ZFC4 WT (HT-SELEX)) read?
A: Its binding signal is 1.8 ± 0.0481 fold-change vs cycle 0.

Q: What about the binding signal [1] of the same sequence?
A: Its binding signal is 1.94 ± 0.106 fold-change vs cycle 0.

Q: What about the binding signal [2] of the same sequence?
A: The binding signal was 1.7 ± 0.125 fold-change vs cycle 0.

Q: What does the source list for GTCCTA?
A: binding signal (SALL4 ZFC4 WT (HT-SELEX)): 0.764 ± 0.0287 fold-change vs cycle 0; binding signal [1]: 0.905 ± 0.0413 fold-change vs cycle 0; binding signal [2]: 0.9363 ± 0.00722 fold-change vs cycle 0

Q: What does the source list for GGGACA?
A: binding signal (SALL4 ZFC4 WT (HT-SELEX)): 0.383 ± 0.0239 fold-change vs cycle 0; binding signal [1]: 0.458 ± 0.0236 fold-change vs cycle 0; binding signal [2]: 0.564 ± 0.0569 fold-change vs cycle 0

Q: What does the source list for ACCCAC?
A: binding signal (SALL4 ZFC4 WT (HT-SELEX)): 0.443 ± 0.0307 fold-change vs cycle 0; binding signal [1]: 0.506 ± 0.0282 fold-change vs cycle 0; binding signal [2]: 0.606 ± 0.0557 fold-change vs cycle 0

Q: ATCGGA was tested. Which binding signal (SALL4 ZFC4 WT (HT-SELEX)) did it give?
A: The binding signal was 0.708 ± 0.0433 fold-change vs cycle 0.

Q: What about the binding signal [1] of the same sequence?
A: The binding signal was 0.804 ± 0.0524 fold-change vs cycle 0.

Q: And the binding signal [2]?
A: Its binding signal is 0.928 ± 0.0274 fold-change vs cycle 0.

Q: How did the binding signal (SALL4 ZFC4 WT (HT-SELEX)) turn out when AGATAG was run?
A: The binding signal was 1.35 ± 0.0403 fold-change vs cycle 0.

Q: What about the binding signal [1] of the same sequence?
A: The binding signal was 1.5 ± 0.0704 fold-change vs cycle 0.

Q: And the binding signal [2]?
A: The binding signal was 1.43 ± 0.117 fold-change vs cycle 0.

Q: With CGTACC as the sequence, how does the binding signal (SALL4 ZFC4 WT (HT-SELEX)) read?
A: The binding signal was 0.409 ± 0.0203 fold-change vs cycle 0.

Q: And the binding signal [1]?
A: Its binding signal is 0.467 ± 0.0146 fold-change vs cycle 0.

Q: And the binding signal [2]?
A: The binding signal was 0.564 ± 0.0582 fold-change vs cycle 0.

Q: ACTGAT was tested. Which binding signal (SALL4 ZFC4 WT (HT-SELEX)) did it give?
A: Its binding signal is 1.4 ± 0.115 fold-change vs cycle 0.

Q: And the binding signal [1]?
A: The binding signal was 1.51 ± 0.108 fold-change vs cycle 0.

Q: What about the binding signal [2] of the same sequence?
A: The binding signal was 1.43 ± 0.137 fold-change vs cycle 0.

Q: Which binding signal (SALL4 ZFC4 WT (HT-SELEX)) does the source give for CACTAG here?
A: The binding signal was 0.821 ± 0.0388 fold-change vs cycle 0.

Q: And the binding signal [1]?
A: Its binding signal is 0.968 ± 0.0358 fold-change vs cycle 0.

Q: What about the binding signal [2] of the same sequence?
A: Its binding signal is 0.987 ± 0.027 fold-change vs cycle 0.

Q: For CCGTTC, which binding signal (SALL4 ZFC4 WT (HT-SELEX)) is on record?
A: Its binding signal is 0.364 ± 0.0226 fold-change vs cycle 0.

Q: And the binding signal [1]?
A: Its binding signal is 0.435 ± 0.0276 fold-change vs cycle 0.

Q: And the binding signal [2]?
A: Its binding signal is 0.511 ± 0.0586 fold-change vs cycle 0.

Q: CATTGG was tested. Which binding signal (SALL4 ZFC4 WT (HT-SELEX)) did it give?
A: Its binding signal is 0.754 ± 0.0443 fold-change vs cycle 0.

Q: And the binding signal [1]?
A: The binding signal was 0.867 ± 0.0514 fold-change vs cycle 0.

Q: What about the binding signal [2] of the same sequence?
A: Its binding signal is 0.924 ± 0.0186 fold-change vs cycle 0.

Q: How did the binding signal (SALL4 ZFC4 WT (HT-SELEX)) turn out when GACCTA was run?
A: The binding signal was 0.743 ± 0.0147 fold-change vs cycle 0.

Q: What about the binding signal [1] of the same sequence?
A: The binding signal was 0.857 ± 0.0141 fold-change vs cycle 0.

Q: And the binding signal [2]?
A: The binding signal was 0.926 ± 0.0368 fold-change vs cycle 0.

Q: What does the source list for GACCCA?
A: binding signal (SALL4 ZFC4 WT (HT-SELEX)): 0.39 ± 0.0219 fold-change vs cycle 0; binding signal [1]: 0.467 ± 0.00775 fold-change vs cycle 0; binding signal [2]: 0.59 ± 0.0677 fold-change vs cycle 0

Q: Which binding signal (SALL4 ZFC4 WT (HT-SELEX)) does the source give for CTTTCC here?
A: Its binding signal is 0.771 ± 0.025 fold-change vs cycle 0.

Q: What about the binding signal [1] of the same sequence?
A: Its binding signal is 0.935 ± 0.0213 fold-change vs cycle 0.

Q: And the binding signal [2]?
A: Its binding signal is 0.967 ± 0.0233 fold-change vs cycle 0.

Q: TATTGA was tested. Which binding signal (SALL4 ZFC4 WT (HT-SELEX)) did it give?
A: Its binding signal is 2.22 ± 0.167 fold-change vs cycle 0.

Q: And the binding signal [1]?
A: Its binding signal is 2 ± 0.134 fold-change vs cycle 0.

Q: And the binding signal [2]?
A: The binding signal was 1.83 ± 0.179 fold-change vs cycle 0.

Q: With AGCAAC as the sequence, how does the binding signal (SALL4 ZFC4 WT (HT-SELEX)) read?
A: Its binding signal is 0.642 ± 0.0202 fold-change vs cycle 0.

Q: What about the binding signal [1] of the same sequence?
A: Its binding signal is 0.736 ± 0.0162 fold-change vs cycle 0.

Q: What about the binding signal [2] of the same sequence?
A: The binding signal was 0.849 ± 0.0333 fold-change vs cycle 0.

Q: With CCAAGC as the sequence, how does the binding signal (SALL4 ZFC4 WT (HT-SELEX)) read?
A: The binding signal was 0.327 ± 0.034 fold-change vs cycle 0.

Q: And the binding signal [1]?
A: Its binding signal is 0.384 ± 0.0115 fold-change vs cycle 0.

Q: What about the binding signal [2] of the same sequence?
A: Its binding signal is 0.516 ± 0.0505 fold-change vs cycle 0.

Q: Which binding signal (SALL4 ZFC4 WT (HT-SELEX)) does the source give for TCCAGA here?
A: Its binding signal is 0.807 ± 0.0459 fold-change vs cycle 0.

Q: And the binding signal [1]?
A: Its binding signal is 0.894 ± 0.029 fold-change vs cycle 0.

Q: And the binding signal [2]?
A: The binding signal was 0.927 ± 0.0563 fold-change vs cycle 0.

Q: What does the source list for CACTCC?
A: binding signal (SALL4 ZFC4 WT (HT-SELEX)): 0.513 ± 0.0257 fold-change vs cycle 0; binding signal [1]: 0.603 ± 0.0288 fold-change vs cycle 0; binding signal [2]: 0.684 ± 0.0287 fold-change vs cycle 0

Q: Which binding signal (SALL4 ZFC4 WT (HT-SELEX)) does the source give for AGTGCA here?
A: Its binding signal is 0.627 ± 0.0465 fold-change vs cycle 0.

Q: And the binding signal [1]?
A: The binding signal was 0.704 ± 0.0363 fold-change vs cycle 0.

Q: And the binding signal [2]?
A: The binding signal was 0.802 ± 0.0221 fold-change vs cycle 0.

Q: With AGTACA as the sequence, how does the binding signal (SALL4 ZFC4 WT (HT-SELEX)) read?
A: The binding signal was 1.29 ± 0.0355 fold-change vs cycle 0.

Q: And the binding signal [1]?
A: The binding signal was 1.43 ± 0.0834 fold-change vs cycle 0.

Q: What about the binding signal [2] of the same sequence?
A: Its binding signal is 1.35 ± 0.0882 fold-change vs cycle 0.

Q: AGATCA was tested. Which binding signal (SALL4 ZFC4 WT (HT-SELEX)) did it give?
A: The binding signal was 1.29 ± 0.0762 fold-change vs cycle 0.

Q: And the binding signal [1]?
A: The binding signal was 1.44 ± 0.0715 fold-change vs cycle 0.

Q: And the binding signal [2]?
A: The binding signal was 1.46 ± 0.0921 fold-change vs cycle 0.

Q: Which binding signal (SALL4 ZFC4 WT (HT-SELEX)) does the source give for ATCAAT here?
A: Its binding signal is 2.28 ± 0.171 fold-change vs cycle 0.

Q: And the binding signal [1]?
A: Its binding signal is 2.07 ± 0.0713 fold-change vs cycle 0.

Q: And the binding signal [2]?
A: Its binding signal is 1.9 ± 0.133 fold-change vs cycle 0.

Q: How did the binding signal (SALL4 ZFC4 WT (HT-SELEX)) turn out when GTGAAC was run?
A: Its binding signal is 0.832 ± 0.046 fold-change vs cycle 0.

Q: What about the binding signal [1] of the same sequence?
A: Its binding signal is 0.941 ± 0.022 fold-change vs cycle 0.

Q: And the binding signal [2]?
A: Its binding signal is 1.01 ± 0.0456 fold-change vs cycle 0.
